# Source: PubChem BioAssay (EPA / NIEHS)
# Values joined by “and” are separate entries in the source; they are usually repeats but may differ in a detail not shown here. Identical values can stand only once. Active and inactive are the calls of the source. Rule for the calls: active = hit-call score of the fitted dose curve at least 0.9, where 1 is the maximum; inactive = score below 0.9.
# Read-out: CD69, CD69 (gene 969)
# Test: BSK_SAg_CD69: BioMAP Diversity Plus: SAg Assay for CD69 Biomarker Activity (AID 2283089);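 for AC50: cell surface CD69 protein quantified by ELISA with fluorescence detection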
# Conditions: primary human HUVEC with PBMC; actives raise or lower the signal
# Outline: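 Values derive from bidirectional fitting relative to DMSO vehicle. Cells: umbilical vein endothelium plus peripheral blood mononuclear cells, treated 24 h before fluorescent ELISA for CD69.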
SMILES,AC50,outcome
Nc1ccc(-c2ccc(N)c(N)c2)cc1N,12.7 µM (active),
O=c1[nH]c(Cl)c(Cl)cc1Cl,,inactive
O=C(O)CCCc1ccc(N(CCCl)CCCl)cc1,23.7 µM (active) and 20 µM (active),
COC(C)(C)CCC[C@H](C)C/C=C/C(C)=C/C(=O)OC(C)C,18 µM (active),
O=P1(NCCCl)OCCCN1CCCl (stereo unspecified),,inactive
O=S(=O)(c1ccccc1)c1ccccc1,,inactive
Clc1ccc(-c2ccccc2)cc1,,inactive
Oc1cc(Cl)ccc1Cl,,inactive

# Read-out: Monocyte Chemoattractant Protein-1 (MCP1), CCL2 (gene 6347)
# Test: BSK_SAg_MCP1: BioMAP Diversity Plus: SAg Assay for Monocyte Chemoattractant Protein-1 (MCP1) Biomarker Activity (AID 2283090)
# Conditions: primary human HUVEC with PBMC; actives raise or lower the signal
# Outline: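 MCP-1 levels in the endothelial–PBMC SAg co-culture were quantified by ELISA at 24 h post-dosing; both increases and decreases versus DMSO scored. Cytotoxicity monitored by SRB total protein in parallel cultures.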
SMILES,outcome,AC50
Nc1ccc(-c2ccc(N)c(N)c2)cc1N,inactive,
O=c1[nH]c(Cl)c(Cl)cc1Cl,inactive,
O=C(O)CCCc1ccc(N(CCCl)CCCl)cc1,,20 µM (active) and 27.2 µM (active)
COC(C)(C)CCC[C@H](C)C/C=C/C(C)=C/C(=O)OC(C)C,,20 µM (active)
O=P1(NCCCl)OCCCN1CCCl (stereo unspecified),inactive,
O=S(=O)(c1ccccc1)c1ccccc1,inactive,
Clc1ccc(-c2ccccc2)cc1,inactive,
Oc1cc(Cl)ccc1Cl,inactive,
